Source: PubChem BioAssay AID1159580 (chemical genetic matrix, 2015)
Where “and” joins values, the source holds several entries; their conditions need not be identical. Identical values can stand only once. Among all 5,500 compounds or so, about 2,000 (36%) were called active. Roughly 18% stayed inconclusive and do not appear here. No stated cut-off is given here; in the data, active means normalized growth mostly below about 0.91 (no sharp cut-off); inconclusive means no clear call, values can overlap the other calls; inactive means mostly above about 0.92. This is one part of the list.

Experiment: chemical genetic growth profiling, strain panel (AID 1159580);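 further: tested at 20 µM; growth read once vehicle control cultures reached saturation at 30 °C; 1 = growth at the plate median or of vehicle wells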
Settings: growth OD
[1] = S. cerevisiae deletion strains, locus YAL013W, strain DEP1, stronger effect = lower value
[2] = S. cerevisiae deletion strains, locus YBR229C, strain ROT2, stronger effect = lower value
[3] = S. cerevisiae deletion strains, locus YDL101C, strain DUN1, stronger effect = lower value
[4] = S. cerevisiae deletion strains, locus YDL134C, strain PPH21, stronger effect = lower value
[5] = S. cerevisiae deletion strains, locus YDR150W, strain NUM1, stronger effect = lower value
[6] = S. cerevisiae deletion strains, locus YGR078C, strain PAC10, stronger effect = lower value
[7] = S. cerevisiae deletion strains, locus YGR229C, strain SMI1, stronger effect = lower value
[8] = S. cerevisiae deletion strains, locus YHR030C, strain SLT2, stronger effect = lower value
[9] = S. cerevisiae deletion strains, locus YJR043C, strain POL32, stronger effect = lower value
[10] = S. cerevisiae deletion strains, locus YJR075W, strain HOC1, stronger effect = lower value
[11] = S. cerevisiae deletion strains, locus YKL190W, strain CNB1, stronger effect = lower value
[12] = S. cerevisiae deletion strains, locus YLR039C, strain RIC1, stronger effect = lower value
[13] = S. cerevisiae deletion strains, locus YLR262C, strain YPT6, stronger effect = lower value
[14] = S. cerevisiae deletion strains, locus YMR263W, strain SAP30, stronger effect = lower value
[15] = S. cerevisiae deletion strains, locus YNL153C, strain GIM3, stronger effect = lower value
[16] = S. cerevisiae deletion strains, locus YNL322C, strain KRE1, stronger effect = lower value
[17] = S. cerevisiae deletion strains, locus YOL006C, strain TOP1, stronger effect = lower value
[18] = S. cerevisiae deletion strains, locus YPL055C, strain LGE1, stronger effect = lower value
[19] = S. cerevisiae deletion strains, locus YPL241C, strain CIN2, stronger effect = lower value
[20] = S. cerevisiae strains, strain wild type, stronger effect = lower value

Measured: normalized growth

O=C(O)c1cc(C(F)(F)F)ccc1F
inactive: [1] 0.999 | [2] 0.982 | [3] 0.961 | [4] 0.989 | [5] 1 | S. cerevisiae deletion strains, locus YEL061C, strain CIN8, stronger effect = lower value 0.997 | [6] 0.975 | [7] 1 | [8] 0.964 | S. cerevisiae deletion strains, locus YHR087W, strain rtc3, stronger effect = lower value 0.973 | S. cerevisiae deletion strains, locus YJL187C, strain SWE1, stronger effect = lower value 0.998 | [9] 0.995 | [10] 1 | [11] 1 | [12] 0.991 | S. cerevisiae deletion strains, locus YLR058C, strain SHM2 (second series), stronger effect = lower value 0.983 | S. cerevisiae deletion strains, locus YLR085C, strain ARP6, stronger effect = lower value 1.02 | [13] 0.979 | S. cerevisiae deletion strains, locus YML094W, strain GIM5, stronger effect = lower value 0.916 | S. cerevisiae deletion strains, locus YMR219W, strain ESC1, stronger effect = lower value 0.999 | [14] 1.01 | [15] 1.02 | S. cerevisiae deletion strains, locus YNL298W, strain CLA4 (second series), stronger effect = lower value 0.996 | [16] 0.99 | S. cerevisiae deletion strains, locus YNR030W, strain Alg12, stronger effect = lower value 0.982 | [17] 0.987 | [18] 1.01 | [19] 0.929 | S. cerevisiae deletion strains, locus YPR135W, strain CTF4, stronger effect = lower value 0.905 | [20] 0.979

NCCCC(N)(C(=O)O)C(F)F (stereo not drawn)
inactive: S. cerevisiae deletion strains, locus YAL040C, strain CLN3, stronger effect = lower value 0.996 | S. cerevisiae deletion strains, locus YCL061C, strain MRC1 (second series), stronger effect = lower value 1 | S. cerevisiae deletion strains, locus YDR363W, strain ESC2, stronger effect = lower value 0.981 | S. cerevisiae deletion strains, locus YER002W, strain NOP16, stronger effect = lower value 0.996 | [6] 1.01 | [14] 0.994 | [15] 1.02 | S. cerevisiae deletion strains, locus YNL175C, strain NOP13, stronger effect = lower value 1 | S. cerevisiae deletion strains, locus YNL197C, strain WHI3, stronger effect = lower value 0.983 | S. cerevisiae deletion strains, locus YNL224C, strain SQS1, stronger effect = lower value 1.01 | [16] 0.986 | S. cerevisiae deletion strains, locus YOR083W, strain WHI5 (second series), stronger effect = lower value 1.01 | [19] 1

OCC(S)CS (stereo not drawn)
inactive: [1] 0.987 | S. cerevisiae deletion strains, locus YBR021W, strain FUR4, stronger effect = lower value 0.999 | [2] 0.96 | S. cerevisiae deletion strains, locus YCL029C, strain bik1, stronger effect = lower value 0.983 | S. cerevisiae deletion strains, locus YDL035C, strain GPR1, stronger effect = lower value 0.979 | S. cerevisiae deletion strains, locus YDL074C, strain BRE1, stronger effect = lower value 0.963 | [3] 0.985 | [4] 0.976 | S. cerevisiae deletion strains, locus YDL185W, strain tfp1, stronger effect = lower value 0.935 | S. cerevisiae deletion strains, locus YDL192W, strain arf1, stronger effect = lower value 0.964 | S. cerevisiae deletion strains, locus YDR101C, strain arx1, stronger effect = lower value 0.978 | [5] 0.981 | S. cerevisiae deletion strains, locus YDR162C, strain NBP2, stronger effect = lower value 0.966 | S. cerevisiae deletion strains, locus YDR318W, strain mcm21, stronger effect = lower value 1 | S. cerevisiae deletion strains, locus YDR388W, stronger effect = lower value 0.982 | S. cerevisiae deletion strains, locus YDR502C, strain sam2, stronger effect = lower value 0.974 | S. cerevisiae deletion strains, locus YER110C, stronger effect = lower value 0.983 | S. cerevisiae deletion strains, locus YER155C, strain BEM2, stronger effect = lower value 0.999 | S. cerevisiae deletion strains, locus YER167W, strain BCK2, stronger effect = lower value 1.02 | S. cerevisiae deletion strains, locus YGL078C, strain dbp3, stronger effect = lower value 0.992 | S. cerevisiae deletion strains, locus YGL086W, strain mad1, stronger effect = lower value 1.01 | S. cerevisiae deletion strains, locus YGL248W, strain PDE1, stronger effect = lower value 0.972 | [6] 0.972 | S. cerevisiae deletion strains, locus YGR135W, strain pre9, stronger effect = lower value 0.962 | [7] 0.986 | S. cerevisiae deletion strains, locus YGR252W, strain gcn5, stronger effect = lower value 0.949 | [8] 1.01 and 0.959 | S. cerevisiae deletion strains, locus YHR079C, strain IRE1 (second series), stronger effect = lower value 1.01 | S. cerevisiae deletion strains, locus YHR079C, strain IRE1, stronger effect = lower value 0.931 | S. cerevisiae deletion strains, locus YHR094C, strain hxt1, stronger effect = lower value 0.98 | S. cerevisiae deletion strains, locus YHR129C, strain ARP1, stronger effect = lower value 1 | S. cerevisiae deletion strains, locus YHR200W, strain rpn10, stronger effect = lower value 0.974 | S. cerevisiae deletion strains, locus YIL066C, strain RNR3, stronger effect = lower value 0.967 | S. cerevisiae deletion strains, locus YIL073C, strain SPO22, stronger effect = lower value 1.03 | S. cerevisiae deletion strains, locus YIL125W, strain kgd1, stronger effect = lower value 0.966 | S. cerevisiae deletion strains, locus YIR030C, strain dcg1, stronger effect = lower value 0.989 | S. cerevisiae deletion strains, locus YJL095W, strain BCK1, stronger effect = lower value 1.01 and 0.978 | S. cerevisiae deletion strains, locus YJL134W, strain LCB3, stronger effect = lower value 0.994 | S. cerevisiae deletion strains, locus YJL168C, strain set2, stronger effect = lower value 0.984 | S. cerevisiae deletion strains, locus YJL187C, strain SWE1 (second series), stronger effect = lower value 0.973 | S. cerevisiae deletion strains, locus YJR066W, strain TOR1, stronger effect = lower value 0.933 | [10] 0.974 | S. cerevisiae deletion strains, locus YKL009W, strain mrt4, stronger effect = lower value 1 | S. cerevisiae deletion strains, locus YKL068W, stronger effect = lower value 0.984 | S. cerevisiae deletion strains, locus YKL085W, strain MDH1 (second series), stronger effect = lower value 1.04 | S. cerevisiae deletion strains, locus YKL085W, strain MDH1, stronger effect = lower value 1.04 | [11] 0.985 | S. cerevisiae deletion strains, locus YKR001C, strain vps1, stronger effect = lower value 0.978 | [12] 1 | S. cerevisiae deletion strains, locus YLR058C, strain SHM2, stronger effect = lower value 0.984 | S. cerevisiae deletion strains, locus YLR102C, strain apc9, stronger effect = lower value 0.979 | S. cerevisiae deletion strains, locus YLR113W, strain HOG1, stronger effect = lower value 1.02 | [13] 0.996 | S. cerevisiae deletion strains, locus YLR268W, strain sec22, stronger effect = lower value 0.955 | S. cerevisiae deletion strains, locus YLR330W, strain CHS5, stronger effect = lower value 1.01 | S. cerevisiae deletion strains, locus YLR342W, strain FKS1 (second series), stronger effect = lower value 1.01 | S. cerevisiae deletion strains, locus YLR371W, strain rom2, stronger effect = lower value 0.986 | S. cerevisiae deletion strains, locus YLR418C, strain cdc73, stronger effect = lower value 0.941 | S. cerevisiae deletion strains, locus YML016C, strain PPZ1, stronger effect = lower value 1 | S. cerevisiae deletion strains, locus YML032C, strain rad52, stronger effect = lower value 0.973 | S. cerevisiae deletion strains, locus YML124C, strain tub3, stronger effect = lower value 0.989 | S. cerevisiae deletion strains, locus YMR078C, strain ctf18, stronger effect = lower value 0.995 | S. cerevisiae deletion strains, locus YMR223W, strain ubp8, stronger effect = lower value 0.999 | [14] 0.974 | S. cerevisiae deletion strains, locus YMR307W, strain GAS1, stronger effect = lower value 1.08 | S. cerevisiae deletion strains, locus YNL067W, strain RPL9B, stronger effect = lower value 0.964 | S. cerevisiae deletion strains, locus YNL128W, strain TEP1, stronger effect = lower value 0.974 | [15] 0.973 | S. cerevisiae deletion strains, locus YNL183C, strain NPR1, stronger effect = lower value 0.97 | S. cerevisiae deletion strains, locus YNL233W, strain BNI4, stronger effect = lower value 1 | S. cerevisiae deletion strains, locus YNL250W, strain rad50, stronger effect = lower value 0.973 | S. cerevisiae deletion strains, locus YNL271C, strain bni1, stronger effect = lower value 0.988 | S. cerevisiae deletion strains, locus YNL298W, strain CLA4, stronger effect = lower value 0.978 | S. cerevisiae deletion strains, locus YNL307C, strain MCK1, stronger effect = lower value 0.998 | [16] 0.978 | S. cerevisiae deletion strains, locus YNR052C, strain pop2, stronger effect = lower value 0.987 | [17] 0.849 | S. cerevisiae deletion strains, locus YOL012C, strain htz1 0.787 | S. cerevisiae deletion strains, locus YOL147C, strain pex11, stronger effect = lower value 0.987 | S. cerevisiae deletion strains, locus YOR061W, strain CKA2, stronger effect = lower value 0.969 | S. cerevisiae deletion strains, locus YOR136W, strain idh2, stronger effect = lower value 0.992 | S. cerevisiae deletion strains, locus YOR144C, strain elg1, stronger effect = lower value 0.976 | S. cerevisiae deletion strains, locus YOR184W, strain ser1, stronger effect = lower value 0.996 | S. cerevisiae deletion strains, locus YOR231W, strain MKK1, stronger effect = lower value 0.921 | S. cerevisiae deletion strains, locus YOR316C, strain cot1, stronger effect = lower value 0.979 | [18] 0.955 | S. cerevisiae deletion strains, locus YPL256C, strain CLN2, stronger effect = lower value 1.01 | S. cerevisiae deletion strains, locus YPR119W, strain clb2, stronger effect = lower value 0.994 | S. cerevisiae deletion strains, locus YPR141C, strain kar3, stronger effect = lower value 0.967 | S. cerevisiae deletion strains, locus YPR163C, strain tif3, stronger effect = lower value 0.988 | S. cerevisiae deletion strains, locus YPR167C, strain met16, stronger effect = lower value 0.968 | S. cerevisiae deletion strains, strain wtn01, stronger effect = lower value 0.961 | [20] 0.99
active: [9] 1.3 [resistant] | S. cerevisiae deletion strains, locus YOR069W, strain VPS5, stronger effect = lower value 1.14 [resistant]
